Assay results published in PubChem BioAssay (EPA / NIEHS).
Activity calls are given as the source filed them. How the source made its calls: active means hit-call score of the fitted dose curve at least 0.9, where 1 is the maximum; inactive means score below 0.9.

Tests used:
[1] = target: Transcription factor E2F1 (Homo sapiens) (UniProt Q01094); assay: ATG_E2F_CIS: Attagene CIS-FACTORIAL HepG2 Assay for human E2F Transcription Factor 1 (AID 2282935); conditions: HepG2 Attagene cis-reporter, E2F reporter RNA transcripts; actives raise or lower the signal
In short: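 Fluorescent RT-PCR products, digested with HpaI for 2 h at 37 C, are separated by capillary electrophoresis. Source RNA comes from transfected HepG2 cultures treated for 24 h.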

[2] = ATG_E_Box_CIS: Attagene CIS-FACTORIAL HepG2 Assay for human Enhancer Box (E-box) (AID 2282936); conditions: HepG2 E-box cis-reporter transcription, actives raise or lower the signal
In short: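 Fluorescent reporter fragments separated by capillary electrophoresis gave the signal; mRNA came from HepG2 cells transfected with cis-element reporters and treated 24 h. Curves fitted bidirectionally relative to DMSO controls.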

[3] = ATG_M_61_CIS: Attagene CIS-FACTORIAL HepG2 Assay for M61 Transcription Factor (Internal Marker) (AID 2282937); conditions: HepG2 Attagene CIS-FACTORIAL M61 internal marker reporter; actives raise or lower the signal
In short: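 Background-control endpoint: HepG2 cells with cis-regulated reporter constructs, 24 h exposure, reporter mRNA detected via fluorescent primer extension and capillary electrophoresis; values from bidirectional fitting with DMSO baseline.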

[4] = ATG_EGR_CIS: Attagene CIS-FACTORIAL HepG2 Assay for human Early Growth Response 1 (EGR1) (AID 2282938); conditions: HepG2 Attagene CIS-FACTORIAL EGR reporter mRNA; actives raise or lower the signal
In short: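 Endpoint derived by bidirectional fitting versus DMSO vehicle. Method: cis-promoter reporter units transfected into HepG2, 24 h dosing, RNA isolation, RT-PCR with 6-FAM primer extension and HpaI digestion, then capillary electrophoresis fluorescence detection.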

[5] = ATG_M_19_CIS: Attagene CIS-FACTORIAL HepG2 Assay for M19 Transcription Factor (Internal Marker) (AID 2282939); conditions: HepG2 Attagene CIS-FACTORIAL M19 internal marker reporter; actives raise or lower the signal
In short: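 HepG2, MRTU transient transfection, 24 h dosing. Total RNA → RT-PCR → 6-FAM primer extension → HpaI digest → CE fluorescence. Bidirectional curve fit, DMSO negative control.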

[6] = ATG_ERE_CIS: Attagene CIS-FACTORIAL HepG2 Assay for Estrogen Response Element (ERE) (AID 2282940); conditions: HepG2 ERE cis-reporter, Attagene RNA transcript; actives raise or lower the signal
In short: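 After a 24 h chemical treatment, RNA from reporter-transfected HepG2 cells is reverse-transcribed, PCR-amplified and fluorescently labelled. Fragments separated by capillary electrophoresis give reporter signal; DMSO serves as negative control.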

[7] = ATG_Ets_CIS: Attagene CIS-FACTORIAL HepG2 Assay for human Erythroblast Transformation Specific (ETS) (AID 2282941); conditions: HepG2 ETS cis-reporter transcription, actives raise or lower the signal
In short: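 Multiplexed reporter transcript profiling: HepG2, 24 h treatment, total RNA to cDNA, PCR, 6-FAM labelling, HpaI cut, capillary electrophoresis. Gain- or loss-of-signal fitted against DMSO.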

[8] = target: Hepatocyte nuclear factor 3-beta (Homo sapiens) (UniProt Q9Y261); assay: ATG_FoxA2_CIS: Attagene CIS-FACTORIAL HepG2 Assay for human Forkhead box A2 (FOXA2) (AID 2282942); conditions: HepG2 cis-reporter transcription factor activity, 24 h; actives raise or lower the signal
In short: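 Measured: reporter mRNA induction or loss in HepG2 transiently carrying multiple cis-regulated reporter units, 24 h after dosing. Quantified by RT-PCR plus capillary electrophoresis, normalised to DMSO.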

[9] = ATG_FoxO_CIS: Attagene CIS-FACTORIAL HepG2 Assay for human Forkhead box O (FoxO) (AID 2282943); conditions: HepG2 Attagene cis-reporter, FoxO element, mRNA; actives raise or lower the signal
In short: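 HepG2, transient MRTU transfection (cis element, endogenous TFs). Dose 24 h. TriZol RNA → oligo(dT) RT → PCR → 6-FAM primer extension → HpaI cut → CE. Gain/loss vs DMSO.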

[10] = ATG_GATA_CIS: Attagene CIS-FACTORIAL HepG2 Assay for human GATA Binding Protein (AID 2282944); conditions: HepG2 GATA cis-element reporter, Attagene multiplex mRNA; actives raise or lower the signal
In short: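 Cells: HepG2, transiently transfected with cis-regulated reporter transcription units. Exposure: 24 h. Detection: RT-PCR plus capillary electrophoresis of FAM-labeled fragments. Analysis: bidirectional, DMSO as baseline.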

Sequence of Transcription factor E2F1 (Homo sapiens) (Q01094 whole entry, looked up): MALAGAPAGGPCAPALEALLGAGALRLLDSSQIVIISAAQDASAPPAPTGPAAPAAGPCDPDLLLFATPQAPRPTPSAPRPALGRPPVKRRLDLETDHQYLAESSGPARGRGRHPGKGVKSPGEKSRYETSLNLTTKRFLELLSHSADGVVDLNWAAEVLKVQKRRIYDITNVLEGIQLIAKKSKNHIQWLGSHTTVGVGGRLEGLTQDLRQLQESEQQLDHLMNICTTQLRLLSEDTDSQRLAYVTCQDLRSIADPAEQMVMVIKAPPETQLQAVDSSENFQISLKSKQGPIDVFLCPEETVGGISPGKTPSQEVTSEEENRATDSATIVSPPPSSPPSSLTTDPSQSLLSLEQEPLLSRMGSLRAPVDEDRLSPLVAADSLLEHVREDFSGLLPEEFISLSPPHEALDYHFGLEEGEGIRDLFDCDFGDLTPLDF
Sequence of Hepatocyte nuclear factor 3-beta (Homo sapiens) (Q9Y261 whole entry, looked up): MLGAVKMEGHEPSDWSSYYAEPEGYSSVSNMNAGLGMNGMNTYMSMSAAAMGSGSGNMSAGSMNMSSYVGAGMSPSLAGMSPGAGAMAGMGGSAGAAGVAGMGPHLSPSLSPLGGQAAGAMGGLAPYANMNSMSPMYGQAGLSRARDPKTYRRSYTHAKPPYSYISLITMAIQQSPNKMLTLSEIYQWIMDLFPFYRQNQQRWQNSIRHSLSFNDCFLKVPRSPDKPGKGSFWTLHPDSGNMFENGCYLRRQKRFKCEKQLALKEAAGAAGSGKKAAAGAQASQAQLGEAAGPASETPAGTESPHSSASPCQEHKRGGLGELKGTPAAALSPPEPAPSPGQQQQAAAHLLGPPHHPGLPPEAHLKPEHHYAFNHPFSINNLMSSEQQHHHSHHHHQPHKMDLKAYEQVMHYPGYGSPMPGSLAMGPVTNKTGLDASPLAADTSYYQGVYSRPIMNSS

SMILES | outcome [1] | outcome [2] | outcome [3] | outcome [4] | outcome [5] | outcome [6] | outcome [7] | outcome [8] | outcome [9] | outcome [10] | AC50 [6] | AC50 [2]
C=C(C)C(=O)OCCOCCOC(=O)C(=C)C | inactive | inactive | inactive | inactive | inactive | inactive | inactive | inactive | inactive | inactive |  | 
CC1=CCC(=C(C)C)CC1 | inactive | inactive | inactive | inactive | inactive |  | inactive | inactive | inactive | inactive | 60 µM (active) | 
CC(C)COC(=O)c1ccccc1O | inactive | inactive | inactive | inactive | inactive | inactive | inactive | inactive | inactive | inactive |  | 
CCC(CC)CO | inactive | inactive | inactive | inactive | inactive | inactive | inactive | inactive | inactive | inactive |  | 
CC(C)=CC(=O)O | inactive | inactive | inactive | inactive | inactive |  | inactive | inactive | inactive | inactive | 7.06 µM (active) | 
NC(=O)c1cccnc1 | inactive | inactive | inactive | inactive | inactive | inactive | inactive | inactive | inactive | inactive |  | 
CNC(=C[N+](=O)[O-])NCCSCc1ccc(CN(C)C)o1 | inactive | inactive | inactive | inactive | inactive | inactive | inactive | inactive | inactive | inactive |  | 
C=C(C)C(=O)OCCC[Si](OC)(OC)OC | inactive | inactive | inactive | inactive | inactive | inactive | inactive | inactive | inactive | inactive |  | 
CC(=O)OC(C)(C)C | inactive | inactive | inactive | inactive | inactive | inactive | inactive | inactive | inactive | inactive |  | 
CCCCCCCC(=O)N(C)C | inactive | inactive | inactive | inactive | inactive | inactive | inactive | inactive | inactive | inactive |  | 
C=C(C)C(N)=O | inactive | inactive | inactive | inactive | inactive | inactive | inactive | inactive | inactive | inactive |  | 
O=C(O)c1cc2ccccc2cc1O | inactive | inactive | inactive | inactive | inactive | inactive | inactive | inactive | inactive | inactive |  | 
ClCCOCCOCCCl | inactive | inactive | inactive | inactive | inactive | inactive | inactive | inactive | inactive | inactive |  | 
C1CCCNCC1 | inactive | inactive | inactive | inactive | inactive | inactive | inactive | inactive | inactive | inactive |  | 
O=C(O)C1=NN(c2ccc(S(=O)(=O)O)cc2)C(=O)C1 | inactive | inactive | inactive | inactive | inactive | inactive | inactive | inactive | inactive | inactive |  | 
C=C1CC/C=C(\C)CC[C@@H]2[C@@H]1CC2(C)C | inactive |  | inactive | inactive | inactive |  | inactive | inactive | inactive | inactive | 33.8 µM (active) | 94.9 µM (active)
[O-]/[N+](=N\O)c1ccccc1 | inactive | inactive | inactive | inactive | inactive |  | inactive | inactive | inactive | inactive | 27.7 µM (active) | 
O=C1OCc2ccccc21 | inactive | inactive | inactive | inactive | inactive | inactive | inactive | inactive | inactive | inactive |  | 
CC(O)COCC(C)O (centres undefined) | inactive | inactive | inactive | inactive | inactive | inactive | inactive | inactive | inactive | inactive |  | 
CCCCCCCCCCCCN1CCOCC1 | inactive | inactive | inactive | inactive | inactive | inactive | inactive | inactive | inactive | inactive |  | 
CC(=O)c1ccc(O)cc1 | inactive | inactive | inactive | inactive | inactive |  | inactive | inactive | inactive | inactive | 26.5 µM (active) | 
CC(CO)(CO)[N+](=O)[O-] | inactive | inactive | inactive | inactive | inactive | inactive | inactive | inactive | inactive | inactive |  | 
OCCCO | inactive | inactive | inactive | inactive | inactive | inactive | inactive |  | inactive | inactive |  | 
c1ccc(Cc2ccccc2)cc1 | inactive | inactive | inactive | inactive | inactive |  | inactive |  | inactive | inactive | 100 µM (active) | 
NC(=O)c1c(Cl)cccc1Cl | inactive | inactive | inactive | inactive | inactive |  | inactive | inactive | inactive | inactive |  | 
CC(C)C(=O)c1ccccc1 | inactive | inactive | inactive | inactive | inactive |  | inactive | inactive | inactive | inactive |  | 

SMILES | outcome [1] | outcome [2] | outcome [3] | outcome [4] | outcome [5] | outcome [6] | outcome [7] | outcome [8] | outcome [9] | outcome [10] | AC50 [6] | AC50 [2]
CCOC(=O)CC(C)C | inactive | inactive | inactive | inactive | inactive | inactive | inactive | inactive | inactive | inactive |  | 
CC(=O)N(C)C | inactive | inactive | inactive | inactive | inactive | inactive | inactive | inactive | inactive | inactive |  | 
Cc1cccc(C)c1 | inactive | inactive | inactive | inactive | inactive | inactive | inactive |  | inactive | inactive |  | 
O=C(O)c1ccc(C(=O)O)c(C(=O)O)c1 | inactive | inactive | inactive | inactive | inactive | inactive | inactive | inactive | inactive | inactive |  | 
CCCCCc1cccc(=O)o1 | inactive | inactive | inactive | inactive | inactive | inactive | inactive |  | inactive | inactive |  | 
CC(C)(C)c1cccc(O)c1 | inactive | inactive | inactive | inactive | inactive | inactive | inactive |  | inactive | inactive |  | 
CCCCCCCCCCOC(=O)c1ccccc1C(=O)OCCCCCCCC | inactive | inactive | inactive | inactive | inactive | inactive | inactive |  | inactive | inactive |  | 
CCO[Si](CCC#N)(OCC)OCC | inactive | inactive | inactive | inactive | inactive |  | inactive | inactive | inactive | inactive |  | 
CCCCCCCCCOS(=O)(=O)O | inactive | inactive | inactive | inactive | inactive |  | inactive | inactive | inactive | inactive | 5.14 µM (active) | 
CCOCC(C)O (centres undefined) | inactive | inactive | inactive | inactive | inactive | inactive | inactive |  | inactive | inactive |  | 
NS(=O)(=O)c1cc(C(=O)O)c(NCc2ccco2)cc1Cl | inactive | inactive | inactive | inactive | inactive | inactive | inactive |  | inactive | inactive |  | 
CCCCCCCCCC(=O)OCC | inactive | inactive | inactive | inactive | inactive | inactive | inactive | inactive | inactive | inactive |  | 
O=C(O)c1ccccc1O | inactive | inactive | inactive | inactive | inactive | inactive | inactive | inactive | inactive | inactive |  | 
CC(C)Cc1ccc(C(C)C(=O)O)cc1 (centres undefined) | inactive | inactive | inactive | inactive | inactive |  | inactive |  | inactive | inactive | 10.6 µM (active) | 
CCn1cc(C(=O)O)c(=O)c2ccc(C)nc21 | inactive | inactive | inactive | inactive | inactive | inactive | inactive | inactive | inactive | inactive |  | 
CCCCCCCCOS(=O)(=O)O | inactive | inactive | inactive | inactive | inactive |  | inactive |  | inactive | inactive | 135 µM (active) | 
CC1=C(C=O)C(C)(C)CCC1 | inactive | inactive | inactive | inactive | inactive | inactive | inactive |  | inactive | inactive |  | 
C=C(C)C(=O)OCCN(C)C | inactive | inactive | inactive | inactive | inactive | inactive | inactive |  | inactive | inactive |  | 
CC/C=C\C#N | inactive | inactive | inactive | inactive | inactive | inactive | inactive | inactive | inactive | inactive |  | 
CC/C=C\CCOC(C)OCC (centres undefined) | inactive | inactive | inactive | inactive | inactive | inactive | inactive |  | inactive | inactive |  | 
CCCCCCCC1CCCC1=O (centres undefined) | inactive | inactive | inactive | inactive | inactive | inactive | inactive |  | inactive | inactive |  | 
CC(O)CN (centres undefined) | inactive | inactive | inactive | inactive | inactive | inactive | inactive |  | inactive | inactive |  | 
CCC(C)C1CCCCC1=O (centres undefined) | inactive | inactive | inactive | inactive | inactive | inactive | inactive |  | inactive | inactive |  | 
c1coc(CNc2ncnc3nc[nH]c23)c1 | inactive | inactive | inactive | inactive | inactive | inactive | inactive | inactive | inactive | inactive |  | 
CC(CCO)CC(C)(C)C (centres undefined) | inactive | inactive | inactive | inactive | inactive | inactive | inactive |  | inactive | inactive |  | 
CC(C)(O)CCc1ccccc1 | inactive | inactive | inactive | inactive | inactive |  | inactive | inactive | inactive | inactive |  | 
